Laboratory results: PubChem BioAssay (EPA / NIEHS)
Activity calls are given as the source filed them. How the source made its calls: active means hit-call score of the fitted dose curve at least 0.9, where 1 is the maximum; inactive means score below 0.9.

Experiments:
[1] = ATG_CRE_CIS: Attagene CIS-FACTORIAL HepG2 Assay for human cAMP Responsive Element (CRE) binding protein 3 (AID 2282926); conditions: HepG2 CRE cis-reporter, Attagene multiplexed mRNA; actives raise or lower the signal
Summary of the method: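 Multiplexed transcription-unit reporters transfected into HepG2; 24 h dosing; RT-PCR/capillary electrophoresis fluorescence read-out; bidirectional fit vs DMSO.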

[2] = molecular target: CCAAT/enhancer-binding protein beta (Homo sapiens) (UniProt P17676); assay: ATG_C_EBP_CIS: Attagene CIS-FACTORIAL HepG2 Assay for human CCAAT/Enhancer Binding Protein (C/EBP) beta (AID 2282927); conditions: HepG2 Attagene cis-factorial transcription factor reporter; actives raise or lower the signal
Summary of the method: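 Endogenous C/EBPb-driven reporter transcripts measured in transfected human HepG2 cells at 24 h via RT-PCR and capillary electrophoresis of labelled fragments. Activity fitted in both directions relative to DMSO baseline.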

[3] = ATG_CMV_CIS: Attagene CIS-FACTORIAL HepG2 Assay for human CMV (Internal Marker) (AID 2282928); conditions: HepG2 CMV promoter reporter, transcription factor profiling; actives raise or lower the signal;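 further: endpoint acts as a background internal control marker rather than a target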
Summary of the method: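 HepG2 cells transiently transfected with multiple cis-regulated reporter units; 24 h compound exposure. Reporter mRNA quantified by RT-PCR, 6-FAM primer-extension labeling, HpaI digestion and capillary electrophoresis; bidirectional fitting against DMSO baseline.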

[4] = ATG_DR4_LXR_CIS: Attagene CIS-FACTORIAL HepG2 Assay for human Liver X Receptor (LXR), DR4 submotif (AID 2282929); conditions: HepG2 Attagene DR4 cis-reporter, mRNA transcription; actives raise or lower the signal
Summary of the method: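 DR4 cis-reporter in HepG2, 24 h exposure. Detection: RT-PCR, 6-FAM labelling, CE fragment analysis. Endpoint fitted bidirectionally, DMSO = baseline.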

[5] = molecular target: Aryl hydrocarbon receptor (Homo sapiens) (UniProt P35869); assay: ATG_Ahr_CIS: Attagene CIS-FACTORIAL HepG2 Assay for human Aryl Hydrocarbon Receptor (Ahr) (AID 2282930); conditions: HepG2 AhR cis-factorial reporter transcription; actives raise or lower the signal
Summary of the method: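 Reporter mRNA levels, quantified by RT-PCR and fluorescent capillary electrophoresis, reflect endogenous AhR transcriptional activity in HepG2 cells carrying transfected cis-promoter reporter constructs. Readout at 24 h post-dose; gain or loss fitted against DMSO baseline.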

[6] = ATG_AP_1_CIS: Attagene CIS-FACTORIAL HepG2 Assay for human Activator Protein 1 (AP-1) (AID 2282931); conditions: HepG2 Attagene cis-factorial AP-1 reporter mRNA; actives raise or lower the signal
Summary of the method: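 Cis-regulated reporter units transiently expressed in HepG2 report endogenous transcription-factor activity. Signal: reporter mRNA at 24 h, via RT-PCR and fluorescent capillary electrophoresis. Endpoint derived by bidirectional fitting, DMSO as negative control.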

[7] = ATG_AP_2_CIS: Attagene CIS-FACTORIAL HepG2 Assay for human Activator Protein 2 (AP-2) (AID 2282932); conditions: HepG2 AP-2 cis-reporter, Attagene transcription factor profiling; actives raise or lower the signal
Summary of the method: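 Step one: transient transfection of HepG2 with reporter transcription units. Step two: 24 h chemical exposure. Step three: RNA extraction, RT-PCR, labelled fragment analysis by capillary electrophoresis; DMSO serves as baseline.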

[8] = ATG_BRE_CIS: Attagene CIS-FACTORIAL HepG2 Assay for human Bone Morphogenetic Protein (BMP) Response Element (BRE) (AID 2282933); conditions: HepG2 BMP response element reporter, Attagene transcription factor profiling; actives raise or lower the signal
Summary of the method: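 Gain- or loss-of-signal was derived by bidirectional fitting against DMSO controls. The signal came from reporter mRNA, measured by RT-PCR and capillary electrophoresis, in HepG2 cells transiently carrying multiple reporter units and dosed for 24 h.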

[9] = molecular target: Transcription factor E2F1 (Homo sapiens) (UniProt Q01094); assay: ATG_E2F_CIS: Attagene CIS-FACTORIAL HepG2 Assay for human E2F Transcription Factor 1 (AID 2282935); conditions: HepG2 Attagene cis-reporter, E2F reporter RNA transcripts; actives raise or lower the signal
Summary of the method: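 Total RNA from 24 h-treated, reporter-transfected HepG2 cells undergoes DNase I treatment, oligo(dT) reverse transcription, PCR and 6-FAM primer extension before capillary electrophoresis.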

[10] = ATG_E_Box_CIS: Attagene CIS-FACTORIAL HepG2 Assay for human Enhancer Box (E-box) (AID 2282936); conditions: HepG2 E-box cis-reporter transcription, actives raise or lower the signal
Summary of the method: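 DMSO served as negative control and baseline for bidirectional fitting. Human hepatoma HepG2 cells, transiently transfected with cis-reporter constructs, were dosed 24 h; reporter mRNA read by RT-PCR and capillary electrophoresis.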

[11] = ATG_M_61_CIS: Attagene CIS-FACTORIAL HepG2 Assay for M61 Transcription Factor (Internal Marker) (AID 2282937); conditions: HepG2 Attagene CIS-FACTORIAL M61 internal marker reporter; actives raise or lower the signal
Summary of the method: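 Background-control endpoint: HepG2 cells with cis-regulated reporter constructs, 24 h exposure, reporter mRNA detected via fluorescent primer extension and capillary electrophoresis; values from bidirectional fitting with DMSO baseline.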

[12] = ATG_EGR_CIS: Attagene CIS-FACTORIAL HepG2 Assay for human Early Growth Response 1 (EGR1) (AID 2282938); conditions: HepG2 Attagene CIS-FACTORIAL EGR reporter mRNA; actives raise or lower the signal
Summary of the method: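 Endpoint derived by bidirectional fitting versus DMSO vehicle. Method: cis-promoter reporter units transfected into HepG2, 24 h dosing, RNA isolation, RT-PCR with 6-FAM primer extension and HpaI digestion, then capillary electrophoresis fluorescence detection.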

[13] = ATG_M_19_CIS: Attagene CIS-FACTORIAL HepG2 Assay for M19 Transcription Factor (Internal Marker) (AID 2282939); conditions: HepG2 Attagene CIS-FACTORIAL M19 internal marker reporter; actives raise or lower the signal
Summary of the method: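 Following a 24 h exposure, RNA from transfected HepG2 cells was reverse-transcribed, PCR-amplified with reporter-specific primers, end-labelled with 6-FAM and HpaI-digested before capillary separation. Values represent gain or loss versus DMSO.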

[14] = ATG_Ets_CIS: Attagene CIS-FACTORIAL HepG2 Assay for human Erythroblast Transformation Specific (ETS) (AID 2282941); conditions: HepG2 ETS cis-reporter transcription, actives raise or lower the signal
Summary of the method: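 HepG2 cells transiently transfected with cis-promoter reporter transcription units were dosed for 24 h; reporter mRNA was measured by RT-PCR, 6-FAM primer extension, HpaI digestion and capillary electrophoresis, with bidirectional fitting against DMSO baseline.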

[15] = molecular target: Hepatocyte nuclear factor 3-beta (Homo sapiens) (UniProt Q9Y261); assay: ATG_FoxA2_CIS: Attagene CIS-FACTORIAL HepG2 Assay for human Forkhead box A2 (FOXA2) (AID 2282942); conditions: HepG2 cis-reporter transcription factor activity, 24 h; actives raise or lower the signal
Summary of the method: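 Measured: reporter mRNA induction or loss in HepG2 transiently carrying multiple cis-regulated reporter units, 24 h after dosing. Quantified by RT-PCR plus capillary electrophoresis, normalised to DMSO.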

[16] = ATG_FoxO_CIS: Attagene CIS-FACTORIAL HepG2 Assay for human Forkhead box O (FoxO) (AID 2282943); conditions: HepG2 Attagene cis-reporter, FoxO element, mRNA; actives raise or lower the signal
Summary of the method: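 Endogenous transcription factor activity read from multiplexed cis-promoter reporter transcripts in transiently transfected HepG2, 24 h after dosing. Reporter RNA measured via RT-PCR plus capillary electrophoresis of FAM-labeled products; gain or loss relative to DMSO.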

[17] = ATG_GLI_CIS: Attagene CIS-FACTORIAL HepG2 Assay for human Zinc Finger Protein GLI1 (AID 2282945); conditions: HepG2, Attagene cis-factorial reporter mRNA, GLI element; actives raise or lower the signal
Summary of the method: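 Bidirectional curve fits relative to DMSO, using reporter mRNA levels from RT-PCR plus capillary electrophoresis. Cells were HepG2 transiently carrying cis-regulated reporter constructs, harvested 24 h after dosing.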

[18] = ATG_GATA_CIS: Attagene CIS-FACTORIAL HepG2 Assay for human GATA Binding Protein (AID 2282944); conditions: HepG2 GATA cis-element reporter, Attagene multiplex mRNA; actives raise or lower the signal
Summary of the method: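 DMSO serves as negative control and baseline for bidirectional fitting of reporter mRNA changes. HepG2 cells bearing transiently transfected cis-promoter reporters were exposed 24 h; transcripts detected via RT-PCR and capillary electrophoresis.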

Measured: AC50

Sequence of Hepatocyte nuclear factor 3-beta (Homo sapiens) (Q9Y261 whole entry, looked up): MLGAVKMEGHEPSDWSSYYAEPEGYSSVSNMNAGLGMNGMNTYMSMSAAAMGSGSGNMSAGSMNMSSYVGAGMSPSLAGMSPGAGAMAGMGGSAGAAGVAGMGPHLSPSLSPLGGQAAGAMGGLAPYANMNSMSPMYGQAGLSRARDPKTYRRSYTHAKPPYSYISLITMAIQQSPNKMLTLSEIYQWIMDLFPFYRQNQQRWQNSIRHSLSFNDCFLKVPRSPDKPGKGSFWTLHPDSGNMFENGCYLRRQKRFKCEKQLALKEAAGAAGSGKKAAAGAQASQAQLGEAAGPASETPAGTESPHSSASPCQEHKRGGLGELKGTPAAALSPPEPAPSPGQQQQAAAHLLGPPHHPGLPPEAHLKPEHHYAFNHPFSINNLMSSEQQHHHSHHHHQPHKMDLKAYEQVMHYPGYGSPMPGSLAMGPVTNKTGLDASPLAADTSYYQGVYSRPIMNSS
Sequence of Aryl hydrocarbon receptor (Homo sapiens) (P35869 whole entry, looked up): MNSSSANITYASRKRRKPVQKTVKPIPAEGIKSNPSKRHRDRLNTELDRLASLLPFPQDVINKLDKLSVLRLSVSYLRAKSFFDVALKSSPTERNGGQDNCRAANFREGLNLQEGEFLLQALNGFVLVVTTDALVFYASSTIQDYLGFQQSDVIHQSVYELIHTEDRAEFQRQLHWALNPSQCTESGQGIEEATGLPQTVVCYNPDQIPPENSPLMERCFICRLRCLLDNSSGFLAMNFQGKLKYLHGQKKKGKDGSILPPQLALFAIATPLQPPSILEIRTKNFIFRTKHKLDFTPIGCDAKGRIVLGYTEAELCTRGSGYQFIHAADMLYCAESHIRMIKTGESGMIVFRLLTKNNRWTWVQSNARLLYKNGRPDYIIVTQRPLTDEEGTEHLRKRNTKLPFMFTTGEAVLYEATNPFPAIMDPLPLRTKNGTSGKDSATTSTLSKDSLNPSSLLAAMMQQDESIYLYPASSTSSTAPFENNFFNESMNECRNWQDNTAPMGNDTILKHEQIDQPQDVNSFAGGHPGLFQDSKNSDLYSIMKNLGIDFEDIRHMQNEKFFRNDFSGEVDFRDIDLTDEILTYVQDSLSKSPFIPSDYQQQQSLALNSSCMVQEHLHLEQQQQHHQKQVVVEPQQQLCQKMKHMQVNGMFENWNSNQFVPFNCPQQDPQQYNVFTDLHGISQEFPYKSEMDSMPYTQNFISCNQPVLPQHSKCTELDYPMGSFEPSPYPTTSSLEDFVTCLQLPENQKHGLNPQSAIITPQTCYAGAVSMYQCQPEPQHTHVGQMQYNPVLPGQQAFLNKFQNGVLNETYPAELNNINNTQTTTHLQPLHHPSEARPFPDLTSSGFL
Sequence of Transcription factor E2F1 (Homo sapiens) (Q01094 whole entry, looked up): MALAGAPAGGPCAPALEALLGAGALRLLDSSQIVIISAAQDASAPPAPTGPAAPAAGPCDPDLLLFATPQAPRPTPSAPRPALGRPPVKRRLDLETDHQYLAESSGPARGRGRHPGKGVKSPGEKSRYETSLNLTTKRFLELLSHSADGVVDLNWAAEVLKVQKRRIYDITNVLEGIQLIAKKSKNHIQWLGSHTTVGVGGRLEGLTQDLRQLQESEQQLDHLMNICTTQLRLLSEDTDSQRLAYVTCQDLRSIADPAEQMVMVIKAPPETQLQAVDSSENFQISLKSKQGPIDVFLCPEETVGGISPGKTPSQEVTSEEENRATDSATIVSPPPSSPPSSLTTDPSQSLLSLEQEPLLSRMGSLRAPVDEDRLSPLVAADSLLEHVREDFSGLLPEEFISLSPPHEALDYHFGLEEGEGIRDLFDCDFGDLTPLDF
Sequence of CCAAT/enhancer-binding protein beta (Homo sapiens) (P17676 whole entry, looked up, the tested form may be a part): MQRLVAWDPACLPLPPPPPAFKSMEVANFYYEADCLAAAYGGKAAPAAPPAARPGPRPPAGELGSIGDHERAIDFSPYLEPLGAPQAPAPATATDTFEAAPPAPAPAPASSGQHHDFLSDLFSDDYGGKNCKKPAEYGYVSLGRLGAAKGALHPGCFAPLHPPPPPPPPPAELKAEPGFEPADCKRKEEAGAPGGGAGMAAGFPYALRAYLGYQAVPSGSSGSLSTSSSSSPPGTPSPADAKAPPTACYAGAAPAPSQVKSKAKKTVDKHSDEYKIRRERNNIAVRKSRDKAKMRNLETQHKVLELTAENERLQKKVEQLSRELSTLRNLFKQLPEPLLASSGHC

CC(C)=CCCC(C)CC=O (stereo not given)
not listed: [18]
inactive: all other assays above

Cc1ccc(C(=O)c2cc(O)c(O)c([N+](=O)[O-])c2)cc1
active: [3] 26.3 µM | [7] 27.2 µM | [8] 56 µM | [10] 27 µM
not listed: [18]
inactive: all other assays above

Nc1ccc(S(N)(=O)=O)cc1
inactive: all assays above

O=CCCc1ccccc1
inactive: all assays above

C=CCOc1nc(OCC=C)nc(OCC=C)n1
active: [3] 42.9 µM
not listed: [18]
inactive: all other assays above

Nc1cc([N+](=O)[O-])ccc1O
active: [5] 100 µM
inactive: all other assays above

C=C(C)C1CCC(C)CC1O (stereo not given)
not listed: [16]
inactive: all other assays above

CC(=O)C(C)=O
active: [3] 40.6 µM
inactive: all other assays above
